In PubChem BioAssay (NCATS):
Records with an inconclusive call do not appear. Activity calls are given as the source filed them. Unless noted, calls come from the whole dose curve; as a rule, active = well fitted curve in the direction sought with a large enough effect; inconclusive = small, poorly fitted or top-dose-only effect, or another doubt; inactive = no such curve, though single readings can be large; an effect the other way counts as inactive or inconclusive.

Experiments:
[1] = AP1 Signaling Pathway (AID 357; active = well fitted curve in either direction with a large enough effect, not every such curve was filed as active;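 note: ME-180 reporter cells stimulated with EGF at its EC50 level; % is set by controls: 0 for no effect and ±100 for the full control effect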); details: ME-180 (cervical carcinoma) AP-1-bla reporter, EGF-induced, beta-lactamase ratio, 5 h; at 17.2 µM (top of the series) unless noted
How it was run: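 First, ME-180 AP-1-bla cells were cultured overnight at 37 °C in low-serum Opti-MEM. Next, titrated compounds with EC50 EGF were incubated 5 hours. Finally, CCF4 was added for 2.5 hours and the 460/530 nm ratio recorded.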

[2] = NFAT Signaling Pathway (AID 444; active = well fitted curve in either direction with a large enough effect, not every such curve was filed as active;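 note: carbachol stimulus at about its EC50 of 1 µM final; % is set by controls: 0 for no effect and ±100 for the full control effect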); details: Jurkat NFAT-bla M1, carbachol, beta-lactamase ratio, 5 h; at 17.2 µM (top of the series) unless noted
How it was run: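 Jurkat cells with NFAT-driven β-lactamase reporter and co-expressed M1 receptor, stimulated with carbachol (final 1 uM, ~EC50), compound titration, 5 h at 37 °C. CCF4 loaded 1 h at RT; 460/530 nm ratio gave %activity and AC50.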

[3] = target: Glucocorticoid receptor (Homo sapiens) (UniProt P04150); assay: GR-GFP Redistribution (AID 450;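 active = compounds whose dose series gives a full or clear partial fitted curve of increased nuclear translocation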; note: potency is the fitted concentration of half-maximal effect); details: U2OS GR-GFP nuclear translocation, laser cytometry, 2 h
[4] = target: Glucocorticoid receptor (Homo sapiens) (UniProt P04150); assay: GR-EFC Redistribution (AID 451; calls by dose curve; note: potency is the fitted concentration of half-maximal effect); details: CHO-K1 GR-EFC translocation, beta-gal luminescence, 2 h
How it was run: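 CHO-K1 cells expressing nuclear EA and GR-ED fragments of b-gal; compounds titrated up to 46 uM final, 2 h at 37 C. GR nuclear translocation read as complemented b-gal luminescence after 1 h RT detection.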

[5] = target: Mitogen-activated protein kinase 10 (Mus musculus) (UniProt Q61831); assay: JNK3 AlphaScreen Assay (AID 530; active = well fitted curve in either direction with a large enough effect, not every such curve was filed as active;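 note: kinase came from lysate of stimulated human HepG2 cells; signal reports phosphorylation of biotinylated GST-cJun 1-79 at Ser73 with 10 µM ATP; % is set by controls: 0 for no effect and ±100 for the full control effect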)
How it was run: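 Activity was read by AlphaScreen after JNK3-containing HepG2 lysate (cytokine pre-activated) phosphorylated biotinylated GST-cJun with 10 uM ATP at room temperature. Phospho-Ser73 cJun antibody with Protein-A acceptor beads provided detection.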

[6] = target: 3',5'-cyclic-AMP phosphodiesterase 4B (Homo sapiens) (UniProt Q07343); assay: qHTS Assay for Inhibitors of PDE-IV (AID 607; active = well fitted activation curve with a large enough effect in the main read-out, with a control signal flat, not every such curve was filed as active; note: % of control where 0% means no effect)
How it was run: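 The readout is membrane depolarisation from a cAMP-sensing CNG channel, detected with a potential dye at ex 535/em 590. Cells were HEK293-derived (endogenous PDE-IV) at 1000 cells/well, titrated up to 22.9 uM final.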

[7] = target: Ubiquitin carboxyl-terminal hydrolase 1 (Homo sapiens) (UniProt O94782); assay: Inhibitors of USP1/UAF1: Pilot qHTS (AID 504865);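 note: rhodamine fluorescence freed from ubiquitin-rhodamine substrate followed over time; top concentration of the series differs between compounds; % is set by controls: 0 for no effect and ±100 for the full control effect; nearly all actives have a fitted effect of over 35% in size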
How it was run: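 Deubiquitinase activity followed as kinetic rhodamine fluorescence release from 150 nM Ub-Rho. 1 nM USP1/UAF1 with compound, after 15 min room-temperature preincubation, in HEPES pH 7.8 buffer containing TCEP, EDTA, BSA and Tween-20.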

[8] = target: Luciferin 4-monooxygenase (Photinus pyralis) (UniProt P08659); assay: Biochemical firefly luciferase enzyme assay for NPC (AID 624030);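 note: purified P. pyralis luciferase at 10 nM with luciferin and ATP substrate; 0% = DMSO and -100% = full luciferase inhibition by PTC124 control; nearly all actives have a fitted effect of over 70% in size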
How it was run: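 Purified P. pyralis luciferase at 10 nM in 50 mM Tris Acetate (final), luminescence read within 5 minutes of enzyme addition to compounds. Activity normalised to PTC124 versus DMSO; concentration-response curves classed by r2, magnitude and activity.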

[9] = S16 Schwann cell viability assay (CellTiter-Glo assay) (AID 624031);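 note: native untransfected S16 rat Schwann cells; cellular ATP luminescence as a viability measure; plate controls were DMSO-treated cells for no effect and cell-free wells for full effect; nearly all actives have a fitted effect of over 70% in size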
How it was run: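 Following overnight culture in 10% FBS DMEM, parental S16 rat Schwann cells are dosed for 24 h at 37 °C. Viability is read as CellTiter-Glo luminescence and expressed as % activity relative to DMSO (0%) and no-cell wells.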

[10] = S16 Schwann cell PMP22 intronic element firefly luciferase assay (AID 624032);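 note: plate controls were DMSO for no effect and PTC124 positive control mean for full effect; nearly all actives have a fitted effect of over 30% in size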
How it was run: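 Rat S16 Schwann cells stably carrying firefly luciferase driven by a PMP22 intronic element, in 10% FBS, treated 24 h at 37 C. ONE-Glo luminescence normalized to PTC124 control and DMSO (0%); curves classed by r2, magnitude and activity.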

[11] = qHTS profiling for inhibitors of Plasmodium falciparum proliferation (AID 504749); note: nearly all actives have a fitted effect of over 60% in size; note: potency is the fitted concentration of half-maximal effect;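 for activity, negative = inhibition: 0% = DMSO vehicle and full inhibition = artemisinin control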; details: P. falciparum in erythrocytes, SYBR Green DNA, 72 h, at 12.8 µM (top of the series)
How it was run: (§1)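 Each compound contacts P. falciparum-infected red blood cells for 72 h at 37 C; lysis buffer (Tris, EDTA, saponin, Triton X, SYBR Green I) is added and fluorescence measured next morning; values normalized to controls.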

3D7 = assay: as above; details: P. falciparum in erythrocytes, SYBR Green DNA, 72 h; series mostly up to 28.7 µM
How it was run: as §1

AA1029 = assay: as above; details: P. falciparum in erythrocytes, SYBR Green DNA, 72 h; series mostly up to 28.7 µM
How it was run: as §1

AS120 = assay: as above; details: P. falciparum in erythrocytes, SYBR Green DNA, 72 h; series mostly up to 28.7 µM
How it was run: as §1

ATS189 = assay: as above; details: P. falciparum in erythrocytes, SYBR Green DNA, 72 h; series mostly up to 28.7 µM
How it was run: as §1

C2A = assay: as above; details: P. falciparum in erythrocytes, SYBR Green DNA, 72 h; series mostly up to 28.7 µM
How it was run: as §1

CP185 = assay: as above; details: P. falciparum in erythrocytes, SYBR Green DNA, 72 h; series mostly up to 28.7 µM
How it was run: as §1

CP191 = assay: as above; details: P. falciparum in erythrocytes, SYBR Green DNA, 72 h; series mostly up to 28.7 µM
How it was run: as §1

CP194 = assay: as above; details: P. falciparum in erythrocytes, SYBR Green DNA, 72 h; series mostly up to 28.7 µM
How it was run: as §1

CP201 = assay: as above; details: P. falciparum in erythrocytes, SYBR Green DNA, 72 h; series mostly up to 28.7 µM
How it was run: as §1

CP203 = assay: as above; details: P. falciparum in erythrocytes, SYBR Green DNA, 72 h; series mostly up to 28.7 µM
How it was run: as §1

CP211 = assay: as above; details: P. falciparum in erythrocytes, SYBR Green DNA, 72 h; series mostly up to 28.7 µM
How it was run: as §1

CP215 = assay: as above; details: P. falciparum in erythrocytes, SYBR Green DNA, 72 h; series mostly up to 28.7 µM
How it was run: as §1

CP217 = assay: as above; details: P. falciparum in erythrocytes, SYBR Green DNA, 72 h; series mostly up to 28.7 µM
How it was run: as §1

CP238 = assay: as above; details: P. falciparum in erythrocytes, SYBR Green DNA, 72 h; series mostly up to 28.7 µM
How it was run: as §1

CP247 = assay: as above; details: P. falciparum in erythrocytes, SYBR Green DNA, 72 h; series mostly up to 28.7 µM
How it was run: as §1

CP250 = assay: as above; details: P. falciparum in erythrocytes, SYBR Green DNA, 72 h; series mostly up to 28.7 µM
How it was run: as §1

CP252 = assay: as above; details: P. falciparum in erythrocytes, SYBR Green DNA, 72 h; series mostly up to 28.7 µM
How it was run: as §1

CP256 = assay: as above; details: P. falciparum in erythrocytes, SYBR Green DNA, 72 h; series mostly up to 28.7 µM
How it was run: as §1

CP262 = assay: as above; details: P. falciparum in erythrocytes, SYBR Green DNA, 72 h; series mostly up to 28.7 µM
How it was run: as §1

CP265 = assay: as above; details: P. falciparum in erythrocytes, SYBR Green DNA, 72 h; series mostly up to 28.7 µM
How it was run: as §1

CP266 = assay: as above; details: P. falciparum in erythrocytes, SYBR Green DNA, 72 h; series mostly up to 28.7 µM
How it was run: as §1

CP268 = assay: as above; details: P. falciparum in erythrocytes, SYBR Green DNA, 72 h; series mostly up to 28.7 µM
How it was run: as §1

CP269 = assay: as above; details: P. falciparum in erythrocytes, SYBR Green DNA, 72 h; series mostly up to 28.7 µM
How it was run: as §1

CP297 = assay: as above; details: P. falciparum in erythrocytes, SYBR Green DNA, 72 h; series mostly up to 28.7 µM
How it was run: as §1

CP305 = assay: as above; details: P. falciparum in erythrocytes, SYBR Green DNA, 72 h; series mostly up to 28.7 µM
How it was run: as §1

CP315 = assay: as above; details: P. falciparum in erythrocytes, SYBR Green DNA, 72 h; series mostly up to 28.7 µM
How it was run: as §1

CP325 = assay: as above; details: P. falciparum in erythrocytes, SYBR Green DNA, 72 h; series mostly up to 28.7 µM
How it was run: as §1

CP329 = assay: as above; details: P. falciparum in erythrocytes, SYBR Green DNA, 72 h; series mostly up to 28.7 µM
How it was run: as §1

DIV17 = assay: as above; details: P. falciparum in erythrocytes, SYBR Green DNA, 72 h; series mostly up to 28.7 µM
How it was run: as §1

DIV30 = assay: as above; details: P. falciparum in erythrocytes, SYBR Green DNA, 72 h; series mostly up to 28.7 µM
How it was run: as §1

Dd2 = assay: as above; details: P. falciparum in erythrocytes, SYBR Green DNA, 72 h; series mostly up to 28.7 µM
How it was run: as §1

ECU = assay: as above; details: P. falciparum in erythrocytes, SYBR Green DNA, 72 h; series mostly up to 28.7 µM
How it was run: as §1

FAB9 = assay: as above; details: P. falciparum in erythrocytes, SYBR Green DNA, 72 h; series mostly up to 28.7 µM
How it was run: as §1

JCK = assay: as above; details: P. falciparum in erythrocytes, SYBR Green DNA, 72 h; series mostly up to 28.7 µM
How it was run: as §1

N140 = assay: as above; details: P. falciparum in erythrocytes, SYBR Green DNA, 72 h; series mostly up to 28.7 µM
How it was run: as §1

P94_40 = assay: as above; details: P. falciparum in erythrocytes, SYBR Green DNA, 72 h; series mostly up to 28.7 µM
How it was run: as §1

PC15 = assay: as above; details: P. falciparum in erythrocytes, SYBR Green DNA, 72 h; series mostly up to 28.7 µM
How it was run: as §1

PC26 = assay: as above; details: P. falciparum in erythrocytes, SYBR Green DNA, 72 h; series mostly up to 28.7 µM
How it was run: as §1

PC49 = assay: as above; details: P. falciparum in erythrocytes, SYBR Green DNA, 72 h; series mostly up to 28.7 µM
How it was run: as §1

SC27B = assay: as above; details: P. falciparum in erythrocytes, SYBR Green DNA, 72 h; series mostly up to 28.7 µM
How it was run: as §1

TAB113 = assay: as above; details: P. falciparum in erythrocytes, SYBR Green DNA, 72 h; series mostly up to 28.7 µM
How it was run: as §1

Glucocorticoid receptor (Homo sapiens), sequence (P04150 whole entry, looked up, the tested form may be a part): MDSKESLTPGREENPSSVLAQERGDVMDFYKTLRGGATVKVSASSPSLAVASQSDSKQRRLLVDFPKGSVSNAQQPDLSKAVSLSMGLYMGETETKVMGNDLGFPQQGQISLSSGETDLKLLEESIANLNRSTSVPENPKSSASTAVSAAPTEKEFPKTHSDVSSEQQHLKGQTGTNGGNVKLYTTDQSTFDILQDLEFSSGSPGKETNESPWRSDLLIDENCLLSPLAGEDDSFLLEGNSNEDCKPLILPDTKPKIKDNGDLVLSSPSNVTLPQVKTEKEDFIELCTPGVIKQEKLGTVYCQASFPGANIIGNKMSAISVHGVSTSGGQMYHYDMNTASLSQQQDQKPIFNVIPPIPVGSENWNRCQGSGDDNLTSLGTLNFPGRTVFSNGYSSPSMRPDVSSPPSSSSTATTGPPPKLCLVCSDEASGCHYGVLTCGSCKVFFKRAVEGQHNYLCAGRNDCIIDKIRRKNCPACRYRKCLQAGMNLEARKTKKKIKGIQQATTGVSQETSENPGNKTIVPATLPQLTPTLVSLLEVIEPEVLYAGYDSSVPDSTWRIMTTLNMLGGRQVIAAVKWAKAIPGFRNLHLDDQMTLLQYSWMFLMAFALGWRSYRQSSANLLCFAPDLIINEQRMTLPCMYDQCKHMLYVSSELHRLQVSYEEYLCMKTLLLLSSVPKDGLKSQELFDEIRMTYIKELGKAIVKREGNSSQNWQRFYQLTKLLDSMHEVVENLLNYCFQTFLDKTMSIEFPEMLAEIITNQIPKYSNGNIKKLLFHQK
Ubiquitin carboxyl-terminal hydrolase 1 (Homo sapiens), sequence (O94782 whole entry, looked up): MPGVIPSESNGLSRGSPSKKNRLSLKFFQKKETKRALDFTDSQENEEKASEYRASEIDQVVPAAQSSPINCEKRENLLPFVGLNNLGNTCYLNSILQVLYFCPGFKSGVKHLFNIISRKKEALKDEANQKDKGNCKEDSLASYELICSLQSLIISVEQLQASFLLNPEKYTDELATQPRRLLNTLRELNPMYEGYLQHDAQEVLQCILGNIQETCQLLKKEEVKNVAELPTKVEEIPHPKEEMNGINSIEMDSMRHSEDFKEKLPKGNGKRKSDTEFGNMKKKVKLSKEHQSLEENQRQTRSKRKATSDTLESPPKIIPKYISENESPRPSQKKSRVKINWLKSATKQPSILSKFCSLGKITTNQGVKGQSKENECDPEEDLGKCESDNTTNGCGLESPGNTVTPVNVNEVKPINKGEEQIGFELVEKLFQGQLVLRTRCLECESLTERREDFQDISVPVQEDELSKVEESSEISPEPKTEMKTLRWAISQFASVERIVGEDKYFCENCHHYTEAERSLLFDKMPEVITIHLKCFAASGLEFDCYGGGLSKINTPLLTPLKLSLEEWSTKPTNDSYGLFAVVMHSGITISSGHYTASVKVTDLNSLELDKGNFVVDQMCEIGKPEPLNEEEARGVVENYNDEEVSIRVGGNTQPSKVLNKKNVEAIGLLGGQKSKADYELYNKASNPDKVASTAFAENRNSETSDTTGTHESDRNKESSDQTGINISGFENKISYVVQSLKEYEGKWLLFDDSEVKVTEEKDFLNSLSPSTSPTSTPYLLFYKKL
3',5'-cyclic-AMP phosphodiesterase 4B (Homo sapiens), sequence (Q07343 whole entry, looked up): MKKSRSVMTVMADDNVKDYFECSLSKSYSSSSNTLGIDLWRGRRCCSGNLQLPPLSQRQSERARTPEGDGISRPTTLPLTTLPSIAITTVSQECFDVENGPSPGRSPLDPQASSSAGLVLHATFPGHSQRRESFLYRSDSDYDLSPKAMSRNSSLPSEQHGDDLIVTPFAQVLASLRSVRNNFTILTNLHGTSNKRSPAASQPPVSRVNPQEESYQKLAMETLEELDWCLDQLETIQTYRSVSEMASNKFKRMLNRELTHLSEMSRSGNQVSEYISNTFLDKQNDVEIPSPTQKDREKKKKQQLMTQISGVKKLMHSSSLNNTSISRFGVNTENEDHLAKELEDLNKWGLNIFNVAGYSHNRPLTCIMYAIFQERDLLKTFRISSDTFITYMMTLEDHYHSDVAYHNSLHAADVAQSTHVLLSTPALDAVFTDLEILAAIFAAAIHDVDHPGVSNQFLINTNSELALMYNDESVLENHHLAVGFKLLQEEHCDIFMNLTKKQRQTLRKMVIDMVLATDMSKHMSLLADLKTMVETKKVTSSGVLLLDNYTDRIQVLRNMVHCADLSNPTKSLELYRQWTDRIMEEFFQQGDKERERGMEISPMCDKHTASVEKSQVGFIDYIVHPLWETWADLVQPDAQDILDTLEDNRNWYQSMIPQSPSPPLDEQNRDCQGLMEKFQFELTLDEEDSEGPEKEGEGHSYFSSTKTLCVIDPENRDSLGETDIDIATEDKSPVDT
Luciferin 4-monooxygenase (Photinus pyralis), sequence (P08659 whole entry, looked up): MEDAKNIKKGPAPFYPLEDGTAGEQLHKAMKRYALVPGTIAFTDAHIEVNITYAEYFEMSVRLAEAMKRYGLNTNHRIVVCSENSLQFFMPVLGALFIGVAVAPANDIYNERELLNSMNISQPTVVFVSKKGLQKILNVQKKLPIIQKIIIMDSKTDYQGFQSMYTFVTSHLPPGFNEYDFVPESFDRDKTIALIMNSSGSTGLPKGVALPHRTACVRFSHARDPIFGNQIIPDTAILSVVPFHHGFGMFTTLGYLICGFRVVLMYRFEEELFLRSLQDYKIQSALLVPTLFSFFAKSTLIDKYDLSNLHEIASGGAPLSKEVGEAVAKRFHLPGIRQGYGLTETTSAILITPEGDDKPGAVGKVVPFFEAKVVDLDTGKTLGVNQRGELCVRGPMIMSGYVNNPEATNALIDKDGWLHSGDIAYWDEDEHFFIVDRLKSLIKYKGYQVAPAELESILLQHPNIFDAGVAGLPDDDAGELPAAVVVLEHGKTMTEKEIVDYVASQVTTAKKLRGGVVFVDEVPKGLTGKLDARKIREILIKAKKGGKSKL

CN(C)[C@H]1C(=O)C(C(N)=O)=C(O)[C@]2(O)C(=O)C3=C(O)c4c(O)cccc4[C@@](C)(O)[C@H]3C[C@@H]12
inactive: activity change, negative = inhibition [1] 11.4% | activity change, negative = inhibition [2] -2.46% | Potency [3] > 20.6 µM | Potency [4] > 20.6 µM | outcome [5] | outcome [6] | Potency [7] | Potency [8] | Potency [9] | Potency [10] | activity, negative = inhibition ([11]; parasite line A) -27.8% | activity, negative = inhibition ([11]; parasite line B) -27.1% | Potency (3D7) | Potency (AA1029) | Potency (AS120) | Potency (ATS189) | Potency (C2A) | Potency (CP185) | Potency (CP191) | Potency (CP194) | Potency (CP201) | Potency (CP203) | Potency (CP211) | Potency (CP215) | Potency (CP217) | Potency (CP238) | Potency (CP247) | Potency (CP250) | Potency (CP252) | Potency (CP256) | Potency (CP262) | Potency (CP265) | Potency (CP266) | Potency (CP268) | Potency (CP269) | Potency (CP297) | Potency (CP305) | Potency (CP315) | Potency (CP325) | Potency (CP329) | Potency (DIV17) | Potency (DIV30) | Potency (ECU) | Potency (FAB9) | Potency (JCK) | Potency (N140) | Potency (P94_40) | Potency (PC15) | Potency (PC26) | Potency (PC49) | Potency (SC27B) | Potency (TAB113)
active: Potency (Dd2) 1.78 µM

O=c1c(C=NCCN2CCNCC2)c(O)n(C2CCCCC2)c(=O)n1C1CCCCC1
inactive: activity change, negative = inhibition [1] 4.2% | activity change, negative = inhibition [2] 18.3% | Potency [3] > 20.6 µM
